Data published in PubChem BioAssay (EPA / NIEHS).
Results filed as inconclusive are left out. Calls of active or inactive are those of the source. The calls were made as follows: active = hit-call score of the fitted dose curve at least 0.9, where 1 is the maximum; inconclusive = response in the unintended direction; inactive = score below 0.9.

What follows are molecules tested against human Phosphatase and Tensin Homolog (PTEN), PTEN (gene 5728) (UniProt P60484) (assay: NVS_ENZ_hPTEN: NovaScreen (NVS) Enzymatic Assay for human Phosphatase and Tensin Homolog (PTEN) (AID 2283203)).
Experimental: NVS_ENZ_hPTEN is a biochemical, single-readout assay that uses extracted gene-proteins in a cell-free assay. Measurements were taken 1 hour after chemical dosing in a 384-well plate.NVS_ENZ_hPTEN is one of one assay component(s) measured or calculated from the NVS_ENZ_hPTEN assay. It is designed to make measurements of enzyme activity, a form of enzyme reporter, as detected with fluorescence intensity signals by Fluorescence and electrophoretic mobility shift technology.Data from the assay component NVS_ENZ_hPTEN was analyzed into 1 assay endpoint. This assay endpoint, NVS_ENZ_hPTEN, was analyzed in the positive analysis fitting direction relative to DMSO as the negative control and baseline of activity. Using a type of enzyme reporter, loss-of-signal activity can be used to understand changes in the enzymatic activity as they relate to the gene PTEN. Furthermore, this assay endpoint can be referred to as a primary readout, because this assay has produced multiple assay endpoints where this one serves a enzymatic activity function. To generalize the intended target to other relatable targets, this assay endpoint is annotated to the phosphatase intended target family, where the subfamily is dual-specific phosphatase.
Binding assays used specific radioligands (tritiated, iodinated) with non-radioactive competitive displacement ligands in agonist or antagonist protocols (as indicated) and various reference compounds and inhibitors to titrate specific binding to receptors and transporters. Most enzyme assays (CYPs, kinases, phosphatases, proteases, HDACs) used recombinant protein and specific substrates (fluorescence mostly, some colorimetric and radioactive) and inhibitors, followed by a biochemical separation of substrate and product. All assays for the biochemical HTS were initially run in duplicate at a single concentration (10 uM for CYP450 assays and 25 uM for all others). […] Each assay was run with positive and negative controls, and concurrent controls on every plate. The follow-up (secondary) screen tested active chemical-pairs in concentration series, as well as a few additional assays not tested in the primary screen, some selected negative inactives, and several cases re-run in the concentration series for confirmatory purposes.

Chain of human Phosphatase and Tensin Homolog (PTEN), PTEN (gene 5728) (P60484 whole entry, looked up): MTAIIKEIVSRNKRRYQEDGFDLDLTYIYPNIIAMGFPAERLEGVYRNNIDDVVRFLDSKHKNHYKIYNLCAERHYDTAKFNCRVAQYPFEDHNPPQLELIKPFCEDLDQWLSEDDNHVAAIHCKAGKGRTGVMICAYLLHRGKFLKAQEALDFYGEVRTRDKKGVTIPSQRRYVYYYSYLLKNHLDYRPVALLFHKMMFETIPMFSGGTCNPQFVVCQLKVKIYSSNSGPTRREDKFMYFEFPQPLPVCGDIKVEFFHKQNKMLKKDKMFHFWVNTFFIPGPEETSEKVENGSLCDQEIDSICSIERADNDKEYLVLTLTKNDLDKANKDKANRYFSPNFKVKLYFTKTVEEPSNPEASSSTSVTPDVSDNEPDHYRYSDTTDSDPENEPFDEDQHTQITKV

SMILES	outcome	AC50
O=[N+]([O-])c1cc(Cl)ccc1Cl	inactive	–
Cn1[nH]nnc1=S	–	1.08 µM (active)
Nc1ccc([N+](=O)[O-])cc1Cl	–	2.67 µM (active)
Cc1ccc(C(=O)Cl)cc1	inactive	–
O=c1ssc(Cl)c1Cl	inactive	–
ClC(Cl)=C(c1ccc(Cl)cc1)c1ccccc1Cl	inactive	–
CCOP(=S)(OCC)SCSc1ccc(Cl)cc1	inactive	–
CC(C)(C)OOC(C)(C)C	inactive	–
Clc1ccc(Oc2ccccc2)cc1	inactive	–
CC(Cl)CN(C)C (stereo not given)	inactive	–
